Records with an inconclusive call do not appear. Active and inactive are the calls of the source. Rule for the calls, unless noted: active = hit-call score of the fitted dose curve at least 0.9, where 1 is the maximum; inactive = score below 0.9.
Columns and labels:
[1] = CCTE_Deisenroth_AIME_96WELL_CTox_Active: Cytotoxicity Assessment (CTOX) in CCTE's 96-well Estrogen Receptor Transactivation Assay with AIME metabolic competence (metabolism positive), Deisenroth Lab (AID 2284028; active = hit-call score of the fitted dose curve at least 0.9, where 1 is the maximum)
Method in brief: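 Chemicals (0.002–200 uM) were first incubated 2 h with alginate-immobilized phenobarbital/beta-naphthoflavone-induced male rat liver S9; conditioned medium then went onto VM7Luc4E2 cells for 24 h, with viability read by protease-substrate fluorescence, fitted bidirectionally.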

[2] = CCTE_Deisenroth_AIME_96WELL_CTox_Inactive: Cytotoxicity Assessment (CTOX) in CCTE's 96-well Estrogen Receptor Transactivation Assay without AIME metabolic competence (metabolism negative), Deisenroth Lab (AID 2284029; active = hit-call score of the fitted dose curve at least 0.9, where 1 is the maximum)
Method in brief: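 Chemicals (0.002 - 200 uM, 10 points) incubated 2 h with alginate-water microspheres (no S9), then medium moved onto VM7Luc4E2 cells for 24 h. Viability by protease-substrate cleavage to fluorescent probe; bidirectional fitting.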

[3] = CCTE_Shafer_MEA_dev_firing_rate_mean: CCTE's Neural Network Formation Assay for Mean Firing Rate, Shafer Lab (AID 2284031)
Method in brief: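 Rat primary cortical neurons were seeded on multielectrode arrays and treated from plating through day 12, with redosing at each feed. Spontaneous spiking was recorded four times; mean firing rate AUC was fitted downward against DMSO.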

[4] = CCTE_Shafer_MEA_dev_per_burst_spike_percent: CCTE's Neural Network Formation Assay for Percent of Spikes in a Burst, Shafer Lab (AID 2284032)
Method in brief: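 Rat primary cortical neurons on 16-electrode MEA wells, dosed from plating day 0 for 12 days with renewal on DIV 5 and 9; spikes-in-bursts percentage averaged over bursting electrodes, collapsed as AUC across days 5, 7, 9, 12; loss direction versus DMSO.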

[5] = CCTE_Shafer_MEA_dev_active_electrodes_number: CCTE's Neural Network Formation Assay for Number of Active Electrodes, Shafer Lab (AID 2284040; active = hit-call score of the fitted dose curve at least 0.9, where 1 is the maximum)
Method in brief: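 Primary rat cortical neurons on 16-electrode MEA wells, exposed from day 0 through day 12 with compound renewed at DIV 5 and 9 feeds. Active electrodes (mean firing ≥5 spikes/min) counted at DIV 5, 7, 9, 12; trapezoidal AUC across days, loss-of-signal versus DMSO.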

[6] = CCTE_Shafer_MEA_dev_burst_rate: CCTE's Neural Network Formation Assay for Burst Rate, Shafer Lab (AID 2284042)
Method in brief: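 Rat primary cortical cultures on PEI/laminin MEA; compound from plating, re-dosed at DIV 5, 9 media change. Single-electrode bursts/recording length, well mean of active electrodes; AUC over DIV 5–12 recordings; loss-of-signal vs DMSO.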

[7] = CCTE_Shafer_MEA_dev_bursting_electrodes_number: CCTE's Neural Network Formation Assay for Number of Bursting Electrodes, Shafer Lab (AID 2284043; active = hit-call score of the fitted dose curve at least 0.9, where 1 is the maximum)
Method in brief: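 Read-out is the per-well number of electrodes bursting at least once every 2 minutes, recorded on days 5, 7, 9 and 12 and collapsed by trapezoidal area under the curve. Cultures were primary rat cortical neurons on MEA plates, treated continuously from plating.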

[8] = CCTE_Shafer_MEA_dev_per_burst_interspike_interval: CCTE's Neural Network Formation Assay for Burst Interspike Interval, Shafer Lab (AID 2284044);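 note: mean spike spacing inside bursts as AUC over recordings on days 5 7 9 12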
Method in brief: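 Developmental network-formation MEA in primary rat cortical cultures with exposure spanning days 0–12. Within-burst ISI is averaged per well and integrated across recording days by area under the curve, with DMSO as negative control baseline.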

[9] = CCTE_Shafer_MEA_dev_burst_duration_mean: CCTE's Neural Network Formation Assay for Mean Burst Duration, Shafer Lab (AID 2284045)
Method in brief: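 Read-out: average first-to-last-spike interval within single-electrode bursts, averaged over bursting electrodes per well, then summarised as area under the curve across days 5, 7, 9 and 12. Developing rat cortical networks were exposed from day 0.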

[10] = CCTE_Shafer_MEA_dev_interburst_interval_mean: CCTE's Neural Network Formation Assay for Mean Interburst Interval, Shafer Lab (AID 2284046);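 note: well-mean interburst interval of bursting electrodes as AUC over four recording days; curve fitted for decrease in interburst interval relative to DMSO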
Method in brief: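 Rat cortical neurons, 1.5 x 10^5 cells/well, 48-well MEA; compound from day 0 through DIV 12, media and treatment renewed DIV 5/9. Recordings DIV 5, 7, 9, 12; well-mean interburst interval → trapezoidal AUC, loss direction vs DMSO.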

[11] = CCTE_Shafer_MEA_dev_inter_network_spike_interval_mean: CCTE's Neural Network Formation Assay for Mean Inter-network Spike Interval, Shafer Lab (AID 2284047)
Method in brief: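 Primary rat cortical neurons on PEI-coated 48-well MEAs (16 electrodes/well) were exposed from plating day 0 to DIV 12, with dosing renewed at DIV 5 and 9. Recordings at DIV 5, 7, 9, 12 were collapsed by trapezoidal AUC, loss-of-signal fit vs DMSO.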

[12] = CCTE_Shafer_MEA_dev_network_spike_number: CCTE's Neural Network Formation Assay for Number of Network Spikes, Shafer Lab (AID 2284048);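 note: synchronized bursts across electrodes counted on days 5 7 9 12 and integrated as AUC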
Method in brief: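 Developing networks of primary rat cortical neurons are treated over 12 days starting at plating, with media and compound fully replaced on DIV 5 and 9. Network spike counts from four recording days are integrated as trapezoidal AUC.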

[13] = CCTE_Shafer_MEA_dev_network_spike_peak: CCTE's Neural Network Formation Assay for Mean Number of Electrodes in Network Spike, Shafer Lab (AID 2284049)
Method in brief: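 Rat cortical primary culture, 1.5 x 10^5 cells/well, 48-well MEA (16 electrodes/well). Dosing day 0 through DIV 12, full media/compound exchange DIV 5, 9. AxIS adaptive spike detection; AUC over days 5/7/9/12; loss-of-signal vs DMSO.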

[14] = CCTE_Shafer_MEA_dev_spike_duration_mean: CCTE's Neural Network Formation Assay for Mean Spike Duration, Shafer Lab (AID 2284051);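 note: mean network spike duration pooled as area under curve over DIV 5 to 12 recordings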
Method in brief: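 Rat cortical primary cultures, 48-well MEA (16 electrodes/well); compound from plating, renewed DIV 5, 9. Network spike duration (AxIS adaptive detector) recorded DIV 5/7/9/12, combined as trapezoidal AUC; loss direction vs DMSO.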

[15] = CCTE_Shafer_MEA_dev_network_spike_duration_std: CCTE's Neural Network Formation Assay for Standard Deviation of Network Spike Duration, Shafer Lab (AID 2284052);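 note: area under curve of spike duration SD across recording days 5 to 12; hits are decreases in network spike duration SD versus DMSO vehicle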
Method in brief: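 Rat cortical cultures, 1.5 x 10^5 cells/well, exposed continuously from plating to DIV 12 with media/compound renewal at DIV 5, 9. Spontaneous activity recorded DIV 5/7/9/12, AxIS adaptive spike detector; AUC across days; negative direction vs DMSO.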

[16] = CCTE_Shafer_MEA_dev_per_network_spike_spike_number_mean: CCTE's Neural Network Formation Assay for Mean Number of Spikes in a Network Spike, Shafer Lab (AID 2284053)
Method in brief: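 Rat cortical primary cultures on 48-well MEA; compound from day 0, re-dosed with full media change DIV 5, 9. Recorded DIV 5, 7, 9, 12; spikes in 0.05 s window at network-spike peak ÷ total network spikes; AUC; loss vs DMSO.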

[17] = CCTE_Shafer_MEA_dev_per_network_spike_spike_percent: CCTE's Neural Network Formation Assay for Percent of Spikes in a Network Spike, Shafer Lab (AID 2284054)
Method in brief: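 Rat primary cortical cultures, 1.5 x 10^5 cells/well on MEA. Continuous compound exposure d0–12, medium/compound renewed DIV 5, 9. Network-spike spike % (0.05 s peak window), AUC over 4 recordings, DMSO baseline.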

[18] = CCTE_Shafer_MEA_dev_LDH: CCTE's Lactate Dehydrogenase Assay for Cytotoxicity in the Neural Network Formation Assay, Shafer Lab (AID 2284068; active = hit-call score of the fitted dose curve at least 0.9, where 1 is the maximum;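 note: exposure for twelve days from plating with re-dosing on DIV 5 and 9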)
Method in brief: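 Rat cortical primary neurons, MEA culture; dosing day 0–12, full medium plus compound exchange DIV 5, 9. Read-out: LDH enzyme activity, spectrophotometric. DMSO = negative control/baseline; signal loss → cytotoxicity.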

[19] = CCTE_Shafer_MEA_dev_correlation_coefficient_mean: CCTE's Neural Network Formation Assay for Mean Correlation Coefficient, Shafer Lab (AID 2284093)
Method in brief: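 Rat cortical cultures, 1.5 x 10^5 cells/well, dosed from day 0 for 12 days. Spontaneous spikes recorded DIV 5/7/9/12; electrode-pair correlation coefficients averaged, AUC taken. Fit in loss direction vs DMSO.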

Measured: outcome

c1ccc2c(c1)ccc1c3ccccc3ccc21
inactive: all assays above

Source: PubChem BioAssay (EPA / NIEHS)
